Hits are enriched below; roughly 21% of the tested compounds scored in any of these assays.
Shiga toxin inh = A qHTS for Small Molecule Inhibitors of Shiga Toxin. Vero cells, Shiga toxin protein synthesis inhibition reporter. inhibition, % at 38.7 µM. 290,000 tested, 9.2% active. AID 2315, 2010; in the data active means inhibition mostly above about 28%, no sharp cut-off; inactive means mostly below about 43%
NS1 inh = qHTS Assay for Inhibitors of Influenza NS1 Protein Function. Potency, µM (doses to about 46.1 µM). 270,000 tested, 0.4% active. AID 2326, 2010; calls by dose curve; further: actives are rising curves; nearly all actives have a fitted effect of over 50% in size
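A cell-based growth assay was used: compounds that relieve NS1-induced slow growth of budding yeast raise OD600. Assay medium was yeast nitrogen base with ammonium sulphate and -URA supplement, pH 6.0, with 2% galactose.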
Pf growth 96h = Primary qHTS for delayed death inhibitors of the malarial parasite plastid, 96 hour incubation. P. falciparum luciferase reporter growth, 96 h. Potency, µM (series often up to 28.7 µM), actives largely listed as inhibitors. 320,000 tested, 6.9% active
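P. falciparum expressing integrated firefly luciferase, in erythrocytes at 2% hematocrit, 0.05% parasitemia, incubated with compounds 96 h at 37 C, 5% CO2. Growth inhibition read as loss of luminescence; two-generation exposure targets delayed-death apicoplast inhibitors.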
Cycloheximide cs = Cycloheximide Counterscreen for Small Molecule Inhibitors of Shiga Toxin; 300,000 tested, 12% active; max response, %; cell reporter, cycloheximide protein synthesis inhibition counterscreen; AID 2314, 2010; in the data active means max response mostly above about 13%, no sharp cut-off; inactive means mostly below about 14%; further: read at 38.3 µM for the half of the compounds with a filed dose
Pf growth 48h = Primary qHTS for delayed death inhibitors of the malarial parasite plastid, 48 hour incubation; AID 504832, 2011; 310,000 tested, 5.9% active; Potency, µM (doses to about 28.7 µM), usual class: inhibitors; P. falciparum luciferase growth in erythrocytes, 48 h
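Luciferase-expressing parasites in RBCs, 2% Hct / 0.1% parasitemia final; RPMI 1640 + 0.5% Albumax; 37 C, 5% CO2, one generation; luminescence read-out, lower signal = inhibition.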
FBPA Giardia inh = qHTS Assay for Inhibitors of Fructose-1,6-bisphosphate Aldolase from Giardia Lamblia; purified Giardia FBPA; Potency, µM (titrated, usually from 59.6 µM), most hits filed as inhibitors; 290,000 tested, 0.71% active; AID 2451, 2010; further: nearly all actives have a fitted effect of over 55% in size
Target sequence (A8B2U2 whole entry, looked up): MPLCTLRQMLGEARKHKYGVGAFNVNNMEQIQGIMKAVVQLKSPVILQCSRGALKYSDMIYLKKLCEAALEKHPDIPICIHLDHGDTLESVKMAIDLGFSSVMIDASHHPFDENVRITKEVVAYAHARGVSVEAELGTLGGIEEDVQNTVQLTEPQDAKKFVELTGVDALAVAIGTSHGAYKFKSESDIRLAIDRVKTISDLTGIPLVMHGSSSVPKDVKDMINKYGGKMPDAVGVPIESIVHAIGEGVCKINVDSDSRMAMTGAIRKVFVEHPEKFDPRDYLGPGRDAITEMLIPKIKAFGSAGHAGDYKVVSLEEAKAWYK
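40 nM FBPA preincubated 10 min at RT with compound (up to 57.5 uM final), then substrate plus GAPDH/TPI/NAD/arsenate coupling and diaphorase/resazurin added. Fluorescence read after 20 min at RT, 525/598 nm.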
Each line names hits and unclear results; the compound was inactive in the other large screens. Unless noted, the call rests on the fitted dose curve; in most records, active means well fitted curve in the direction sought with a large enough effect; inconclusive means small, poorly fitted or top-dose-only effect, or another doubt; inactive means no such curve, though single readings can be large; an effect the other way counts as inactive or inconclusive.

CC1(C)OC(=O)C(=NNc2ccc(Br)cc2)C(=O)O1	Shiga toxin inh 115, Cycloheximide cs 31
COc1ccccc1/C=N/NC(=O)c1ccc2c(c1)OCO2	Shiga toxin inh 81, Pf growth 96h inconclusive, Cycloheximide cs 24, Pf growth 48h inconclusive
O=C(Cc1cccs1)Nc1ccccc1C(=O)O	NS1 inh inconclusive, Cycloheximide cs 21
COc1ccc(C(=O)OCC(=O)Nc2cc(S(=O)(=O)N3CCOCC3)ccc2N2CCCC2)cc1	none
Cc1ccc(Cn2ccc(NC(=O)c3cc(-c4ccc(F)cc4)on3)n2)cc1	Pf growth 96h 3.29µM
CC(C)c1ccc(OCC(O)CNC(C)c2ccccc2)cc1 (stereo unspecified)	Pf growth 96h inconclusive, Pf growth 48h 4.65µM
COc1ccc(-c2cc3ccc(O)cc3oc2=O)cc1	Shiga toxin inh 74.5, Cycloheximide cs 36.8
O=C1CCCc2sccc2N1	Pf growth 96h 3.29µM
CCOc1ccccc1NC(=O)C(OC(=O)c1ccc(O)cc1)c1ccccc1 (stereo unspecified)	Pf growth 96h inconclusive, Pf growth 48h 11.7µM
CC(=O)CSc1ncnc2sc3c(c12)CCC3	none (no result: NS1 inh)
CCN(Cc1ccccc1)C(=O)c1oc2ccc(C)cc2c1C	Pf growth 96h inconclusive
CCOc1ccccc1C(=O)Nc1ccc(C(=O)c2ccccc2)cc1	none
O=C(NC(=S)NCC1CCCO1)c1ccc([N+](=O)[O-])cc1 (stereo unspecified)	Pf growth 96h 0.59µM
S=C(NC1CC1)N1CCN(C(=S)NC2CC2)CC1	Pf growth 96h inconclusive, Cycloheximide cs 28.4 (no result: FBPA Giardia inh)
O=C(Nc1ccccc1)N1CCC(=S)Nc2ccccc21	none
CCC(C)/C(C)=N/NC(=O)c1ccc(CSc2nc3ccccc3s2)cc1 (stereo unspecified)	NS1 inh inconclusive, Cycloheximide cs 20
Cc1cc(N2CCCC2)ccc1/C=C1/C(=O)N(C)C(=S)N1C	none
Cc1ccccc1Oc1cc(-n2ncc(Cl)c(Cl)c2=O)ncn1	Cycloheximide cs 14, Pf growth 48h inconclusive
N=C(N)SCc1ccccn1	Pf growth 48h inconclusive
COc1cccc(N(CC(=O)NC2CCCCC2)C(=O)CCCC(=O)Nc2ccccn2)c1	Pf growth 48h inconclusive
CCc1ccc(NC(=O)COc2ccc3c(c2)OCO3)cc1	Shiga toxin inh 41.8, Cycloheximide cs 31.4 (no result: FBPA Giardia inh)
Fc1cccc(NCc2cn3ccccc3n2)c1	Shiga toxin inh 126, Cycloheximide cs 51
O=C(Nc1cccc([N+](=O)[O-])c1)NC1CCCCCCC1	Shiga toxin inh 81, Cycloheximide cs 32 (no result: FBPA Giardia inh)
O=C(Nc1nccs1)c1cccc(S(=O)(=O)N2CCCC2)c1	NS1 inh inconclusive
O=Cc1ccc(OCc2ccc3c(c2)OCO3)cc1	Pf growth 96h inconclusive, Cycloheximide cs 35 (no result: Shiga toxin inh)
O=C(Nc1c2c(nn1-c1ccc([N+](=O)[O-])cc1)CS(=O)(=O)C2)c1ccccc1F	none
O=C(c1csnn1)N1CCC2(CCN(Cc3cc(C(F)(F)F)cc(C(F)(F)F)c3)CC2)CC1	none (no result: Shiga toxin inh, NS1 inh, Pf growth 96h, Cycloheximide cs, Pf growth 48h)
CCCCOc1ccc(CN2CCSCC2)cc1	Shiga toxin inh 42, Cycloheximide cs 29, FBPA Giardia inh inconclusive
CCn1c(SCC(=O)N2CCCCC2)nnc1-c1ccc(S(=O)(=O)N2CCN(C)CC2)cc1	none
Cc1ccc(Nc2nc3ccccc3s2)cc1	Shiga toxin inh 72.1, Cycloheximide cs 28.8
Cc1nc(C(=O)NCc2ccccc2)sc1C1(C)CC(c2ccccc2)=NO1 (stereo unspecified)	Pf growth 96h inconclusive, Pf growth 48h inconclusive
C/C(CC(=O)Nc1cc(C)ccn1)=N\NC(=O)c1cccc(F)c1	Shiga toxin inh 110, Cycloheximide cs 31
O=C(O)c1ccc(N/N=C2/CCSc3ccc(F)cc32)cc1	Cycloheximide cs 38
N=c1c2c(-c3ccccc3)c(-c3ccccc3)oc2ncn1CCCN1CCOCC1	Pf growth 96h 12µM, Pf growth 48h 13µM
C/C(=N/NS(=O)(=O)c1ccc(F)cc1)c1ccncc1	Pf growth 96h inconclusive (no result: FBPA Giardia inh)
CCN(CC(=O)NCc1cccs1)C(=O)c1ccc(S(=O)(=O)Nc2ccccc2F)cc1	none (no result: Shiga toxin inh, NS1 inh, Cycloheximide cs, FBPA Giardia inh)
Cc1ccc(C(=O)/C=C2\NCCNC2=O)cc1	Shiga toxin inh 10, Cycloheximide cs 32
CCc1ccc(C(=O)NCc2ccc(Cl)cc2)cc1	Cycloheximide cs 15
COc1ccc(Cl)cc1NC(=O)c1cc(-c2cc(C)ccc2O)n[nH]1	Pf growth 96h 2.33µM, Pf growth 48h 1.85µM
N#Cc1nc(COc2ccccc2Cl)oc1NCc1cccnc1	Shiga toxin inh 38.1, NS1 inh inconclusive
Cc1ccc(NC2=CC(=O)C(=O)c3ccccc32)cc1	Shiga toxin inh 115, Pf growth 96h 0.83µM, Cycloheximide cs 43, Pf growth 48h 0.52µM, FBPA Giardia inh 5.6µM
c1ccc2[nH]c(-c3ccnc4ccccc34)nc2c1	Pf growth 96h inconclusive, Cycloheximide cs 27, FBPA Giardia inh inconclusive
O=C(CSc1nnc2scc(-c3ccccc3)n12)c1ccc2c(c1)OCCO2	Pf growth 96h 2.08µM (no result: Pf growth 48h)
O=C(Cc1ccc([N+](=O)[O-])cc1)NC1CCCCCC1	none
COc1ccc(CCNc2oc(COc3ccccc3)nc2C#N)cc1	Pf growth 96h inconclusive
COC(=O)[C@@H](NCc1cccc(CN[C@H](C(=O)OC)c2ccccc2)c1)c1ccccc1	Pf growth 48h inconclusive
COc1nc(-c2ccccc2)ccc1-c1noc(-c2ccccc2)n1	none (no result: Pf growth 96h)
COc1ccc(NC(=O)NCc2ccccn2)cc1	none
COc1cc2c(cc1OC)C1O[C@](CCCCN3C(=O)c4ccccc4C3=O)(C2)OC2=C1C(=O)c1ccccc1C2=O	Pf growth 96h 0.338µM, Pf growth 48h inconclusive, FBPA Giardia inh inconclusive
CC(C)C(=O)Nc1ncc(Cc2ccc(Cl)cc2)s1	none
